From PubChem BioAssay (NCI)
About 83,000 compounds went through this panel and 20% of them were active in at least one assay; those are over-represented in the sample as a whole.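 Cells were grown in 96-well plates and exposed to the test compound at a single concentration for 48 hours; results are reported as percent growth, with values below 10 considered active.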 Unmarked numbers belong to inactive results. The source made the active and inactive calls.

What was measured:
Assay in all cases: NCI-60 one-dose screen, 48 h (100 = growth as untreated, 0 = no growth, -100 = all killed)
Details in all cases: 10 µM
HCT-15 colon = tested on: HCT-15 colon
HT29 colon = tested on: HT29 colon
SNB-19 CNS = tested on: SNB-19 CNS
U251 CNS = tested on: U251 CNS
PC-3 prostate = tested on: PC-3 prostate
SK-MEL-5 melanoma = tested on: SK-MEL-5 melanoma
UACC-62 melanoma = tested on: UACC-62 melanoma
LOX IMVI melanoma = tested on: LOX IMVI melanoma
SK-MEL-28 melanoma = tested on: SK-MEL-28 melanoma
SK-MEL-2 melanoma = tested on: SK-MEL-2 melanoma
SN12C renal = tested on: SN12C renal
UO-31 renal = tested on: UO-31 renal
TK-10 renal = tested on: TK-10 renal
ACHN renal = tested on: ACHN renal
CAKI-1 renal = tested on: CAKI-1 renal
A498 renal = tested on: A498 renal
CCRF-CEM leukemia = tested on: CCRF-CEM leukemia
MOLT-4 leukemia = tested on: MOLT-4 leukemia
SNB-75 CNS = tested on: SNB-75 CNS
EKVX NSCLC = tested on: EKVX NSCLC

SMILES	growth (HCT-15 colon)	growth (HT29 colon)	growth (SNB-19 CNS)	growth (U251 CNS)	growth (PC-3 prostate)	growth (SK-MEL-5 melanoma)	growth (UACC-62 melanoma)	growth (LOX IMVI melanoma)	growth (SK-MEL-28 melanoma)	growth (SK-MEL-2 melanoma)	growth (SN12C renal)	growth (UO-31 renal)	growth (TK-10 renal)	growth (ACHN renal) [%]	growth (CAKI-1 renal)	growth (A498 renal)	growth (CCRF-CEM leukemia)	growth (MOLT-4 leukemia)	growth (SNB-75 CNS) [%]	growth (EKVX NSCLC)
CCOC(=O)c1ccc(NC(=O)Nc2nncs2)cc1	17.5%	1.75% (active)	58.3%	17.3%	20.7%	-21.2% (active)	31.2%	13%	42.2%	37.4%	31.2%	34.1%	45.1%	36.1	24.9%	-13.3% (active)	7.54% (active)	11.7%	–	–
CCCCCC(=O)N1c2ccccc2NC2=C(C(=O)CC(c3ccc(OC)c(OC)c3)C2)C1c1ccc(C(F)(F)F)cc1 (configuration not stated)	60.6%	88%	58.1%	49.5%	16.4%	18.8%	53.9%	60.8%	86.7%	47.8%	62%	44.9%	64.4%	58.3	65.6%	57.2%	43.5%	37%	–	–
C=CCn1ccc(=O)nc1SC	110%	–	106%	102%	95.7%	112%	105%	99.7%	112%	107%	104%	89%	101%	108	106%	104%	104%	100%	91.2	104%
COc1cc2nc(Sc3sc(N)nc3C)n(-c3ccc(Oc4ccccc4)cc3)c(=O)c2cc1OC	79.9%	75%	105%	87.6%	65.2%	76.8%	81.4%	78.3%	97.9%	107%	79.7%	76.1%	98.1%	81.5	94.1%	82.1%	64.5%	54%	–	–
C#CCNCCN1C(=O)c2ccc3c4c(ccc(c24)C1=O)C(=O)N(CCNCC#C)C3=O	19.5%	2.13% (active)	46%	29.5%	47.7%	-81.3% (active)	16.7%	-3.21% (active)	83.9%	58.6%	–	29.5%	51.7%	22.9	49.8%	94.1%	40.2%	20%	–	55.7%
COc1cc(CSc2nc3ccc(Cl)cc3c(=O)n2Cc2ccccc2)cc(OC)c1OC	24.9%	11.7%	61.1%	32.8%	55.1%	25.7%	16.2%	39.3%	43.7%	21.4%	38.6%	27.1%	73.6%	40.3	26.7%	24%	28.5%	29.4%	–	–
COCc1cc2c(cc1Br)OCO2	100%	106%	105%	99.1%	86.8%	107%	100%	95.6%	99.1%	96.7%	–	84.6%	–	101	95%	91.2%	71.9%	107%	–	102%
COc1c(C)c(C)c(OC)c2c1[nH]c(=O)c1c3cccnc3cn21	118%	–	108%	106%	97.3%	119%	98.4%	107%	125%	110%	99.5%	91.2%	117%	114	104%	120%	101%	99.4%	106	100%
CCCCn1c(=O)[nH]c(N)c(C(c2ccc(Cl)cc2)c2c(N)[nH]c(=O)n(CCCC)c2=O)c1=O	76.9%	24.6%	47.9%	35.8%	32%	-11.3% (active)	41.3%	41.2%	44.7%	6.4% (active)	–	95.4%	50.7%	67.2	90.7%	89.3%	16.7%	-11.8% (active)	–	–
CC(=O)n1nc(C(=O)OC(C)(C)C)c2cc(F)c(F)cc21	101%	100%	94.9%	104%	97.7%	87%	80.3%	98.2%	96.8%	100%	–	92.6%	113%	108	101%	104%	97.5%	95%	–	105%
COc1cccc(-c2nnc(COc3ccc(-c4nc5ccc(C)cc5[nH]4)cc3OC)o2)c1	18.5%	21.4%	69.6%	23%	57.7%	70.4%	79.9%	78.4%	65.2%	98.8%	72.6%	88.2%	102%	25.9	94.4%	71.3%	2.49% (active)	25.6%	–	–
N/C(=N\O)c1cn(C2OC(CO)C(O)C2O)c2ncnc(N)c12 (configuration not stated)	7.46% (active)	7.04% (active)	16.5%	10.7%	4.66% (active)	-43% (active)	-68.2% (active)	-63.2% (active)	-53.3% (active)	-41.5% (active)	3.58% (active)	10% (active)	-0.402% (active)	11.6	3.33% (active)	-56.3% (active)	-10.4% (active)	-27.7% (active)	–	–
CCOC(=O)c1c(O)c2cc(-c3ccccc3)nc(OCC)c2c(=O)n1C	82.7%	107%	91.5%	97.3%	14.3%	86.7%	99.9%	98.7%	84.8%	87.9%	98.7%	79.6%	123%	98.3	97.3%	90.3%	56%	107%	–	96%
COC(=O)c1cnc2c(c1)Oc1ccc(Cl)cc1-c1cc(C)nn1-2	87.3%	82.5%	62%	50.4%	95.1%	88.1%	74.7%	60.2%	96.4%	98.3%	–	82.8%	95.4%	42.4	57.8%	99.2%	121%	102%	–	71.2%
Cc1cc(O)c(C2=NN(c3ccc(S(N)(=O)=O)cc3)C(c3ccc(N(C)C)cc3)C2)c(C)c1Cl (configuration not stated)	80.5%	52.7%	107%	78.3%	13.6%	79.6%	64.8%	82.8%	90.2%	92.5%	74.8%	–	113%	88.6	–	74.3%	28%	27.3%	–	51.1%
C/C=C\COc1cc(C)c(Cl)cc1Cl	109%	114%	97.3%	94.6%	98.5%	99.6%	100%	106%	104%	120%	94.7%	84.8%	125%	128	98.8%	101%	95%	108%	–	–
CCOC(=O)c1cc2c(n1Cc1cccc(OC)c1)-c1oncc1CC2	28.7%	4.06% (active)	37.4%	22.4%	32.7%	8.61% (active)	30.8%	41.7%	37.8%	34.7%	37.1%	-0.772% (active)	53.2%	42.8	7.23% (active)	10.8%	13.1%	33.1%	–	50.6%
Fc1ccc(Nc2ccnc(N3CCN(c4ccnc5cc(Cl)ccc45)CC3)n2)cc1	38.4%	22.3%	65.7%	47%	23%	26%	45.3%	49.8%	81%	60.3%	49%	7.09% (active)	30.5%	38.7	41.9%	22.7%	40.1%	13%	–	–
CC(C)(C)CC(C)(C)c1ccc(O)c(Cc2ccc(Cl)cc2Cl)c1	-78.7% (active)	-92.4% (active)	-82.9% (active)	-95.3% (active)	-65.2% (active)	-95.1% (active)	-87.9% (active)	-95.4% (active)	-84.9% (active)	-76.9% (active)	–	-98.7% (active)	-92.7% (active)	–	-83.3% (active)	-94% (active)	-37.4% (active)	-62.7% (active)	–	-77.1% (active)
